FBW7 activator: FBW7 E3 ligase activators, primary screen, biochemical, AlphaScreen, human. F-box/WD repeat-containing protein 7 (Homo sapiens), Q969H0. AlphaScreen FBW7–phospho-cyclin E peptide binding, activator screen. normalized activity (activation), % at 26.1 µM. hit rate 0.13% among 650,000. AID 1259310, 2017; in the data active means normalized activity above about 1.9%;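 further: purified mutant Fbw7 with reduced substrate affinity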
GPR151 ag: activators of human GPR151, primary screen, cell-based, PathHunter beta-arrestin, luminescence; PathHunter beta-arrestin GPR151 cells; activation, % at 11.2 µM; G-protein coupled receptor 151 (Homo sapiens), Q8TDV0; hit rate 1% among 650,000; in the data active means activation above about 4.9%
MITF primary: MITF inhibitors, primary screen, biochemical, AlphaScreen, human; Microphthalmia-associated transcription factor (Homo sapiens), O75030; AlphaScreen MITF homodimerization, bead proximity signal; hit rate 0.91% among 650,000; AID 1259374, 2018; inhibition, % at 2.6 µM; in the data active means inhibition above about 50%
TEAD-YAP block: TEAD-YAP interaction inhibition, primary screen, TEAD-YAP interaction inhibitor project, luminescence, HEK-TIYL cells; hit rate 1.4% among 640,000; inhibition, % at 9.12 µM; TEAD-Gal4/YAP UAS-luciferase luminescence; in the data active means inhibition above about 32%
GPR151 confirm: GPR151 activators, triplicate retest, confirmation, cell-based, PathHunter beta-arrestin, luminescence. shares compounds with GPR151 ag. GPR151 PathHunter beta-arrestin cells, 90 min; % of EA-reagent control over plate median. activation, % at 11.2 µM. 6,700 tested, under 10 active. AID 1508609, 2020;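 active means mean percent activation across replicates above the confirmation screen cutoff of 4.91%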
GPR119 counter: GPR119 activators in beta-arrestin cells, counter-screen for GPR151 activator project, cell-based, PathHunter beta-arrestin, luminescence, triplicate; shares compounds with GPR151 ag; 90 min; 0 = compound-well median, 100 = enzyme-acceptor control; activation, % at 11.2 µM; hit rate 0.3% among 6,700; AID 1508611, 2020;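 active means mean percent activation in the counterscreen above 29.09%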;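 further: counterscreen on off-target GPR119 to flag nonselective hits from the GPR151 activator screen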
A number is an active result; - = inactive; . = no result shown. Only some compounds are listed: those with a hit (about 3.4% of all), similar ones and a draw of the others.

SMILES | FBW7 activator | GPR151 ag | MITF primary | TEAD-YAP block | GPR151 confirm | GPR119 counter
CC1(C)CC(=O)C(C=Nc2cccc(F)c2)=C(O)C1 | - | - | - | - | . | .
CCN(CC)c1nc(-c2ccc(C)cc2)nc2ccccc12 | - | - | - | - | . | .
Brc1ccccc1Cn1cnc2ccccc21 | - | - | - | - | . | .
O=C1CCCN1CCn1cnc2c(NCCN3CCOCC3)nc(Nc3nccc4ccccc34)nc21 | - | 5.3 | - | - | - | -
Cc1ccc(CN2CCN(S(=O)(=O)c3ccc(C)cc3)CC2)cc1 | - | - | - | - | . | .
O=C(Nc1nc2c(s1)-c1cccc3cccc-2c13)C1CC1 | - | 5.0 | - | - | - | -
Nc1cccc(-c2nc3cc(S(=O)(=O)c4ccc5oc(-c6cccc(N)c6)nc5c4)ccc3o2)c1 | - | - | - | - | . | .
Fc1ccc(Nc2nc(Nc3ccc(F)cc3)nc(N3CCCCCC3)n2)cc1 | - | - | - | - | . | .
CN(C)CCNC(=O)c1ccc2c(c1)CC(c1nc3ccc(-c4ccnc(N)n4)cc3[nH]1)CO2 (stereo not drawn) | - | - | - | - | . | .
CC1(C)CC(=O)C2=C(C1)Nc1cc(C(=O)c3ccccc3)ccc1N1C(=O)c3ccccc3C21 (stereo not drawn) | - | 5.1 | - | - | - | -
Cc1cc(Nc2ccc(N3CCOCC3)cc2)nc(NCc2cccnc2)n1 | - | 5.4 | - | - | - | -
CCOC(=O)c1sc2nc(CN3CCCCC3)[nH]c(=O)c2c1C | - | - | - | - | . | .
COc1ccc(-c2noc(N3CCN(c4ccc(C)cc4)C(C)C3)n2)cc1 (stereo not drawn) | - | 5.0 | - | - | - | -
COc1ccc(N2CC(NC(=O)C3CCCC3)CC2=O)cc1 (stereo not drawn) | - | - | - | - | . | .
CCOc1cc(/C=N/N=C2/NC(=O)CS2)cc(Cl)c1O | - | 7.1 | - | - | - | -
CS(=O)(=O)N(CC(=O)O)c1cc(C(F)(F)F)ccc1Cl | - | 6.3 | - | - | - | -

High-throughput results: PubChem BioAssay, The Scripps Research Institute Molecular Screening Center
